HTR5A inv ctr: HTR5A inverse agonists in luminescence cell assay, primary screen, counter-screen for OPRM1-OPRD1 heterodimer inverse agonist project, full-deck HTS | HTR5A cell line, inverse agonism | hit rate 0.083% among 340,000 | AID 504634, 2011 | 5-hydroxytryptamine receptor 5A (Homo sapiens), P47898 | inhibition, % at 9.3 µM; in the data active = inhibition mostly above about 23%, no sharp cut-off; inactive = mostly below about 18%;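 also: 0% = cells with DMSO and 100% = no-cell wells with DMSO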
Target sequence (P47898 whole entry, looked up): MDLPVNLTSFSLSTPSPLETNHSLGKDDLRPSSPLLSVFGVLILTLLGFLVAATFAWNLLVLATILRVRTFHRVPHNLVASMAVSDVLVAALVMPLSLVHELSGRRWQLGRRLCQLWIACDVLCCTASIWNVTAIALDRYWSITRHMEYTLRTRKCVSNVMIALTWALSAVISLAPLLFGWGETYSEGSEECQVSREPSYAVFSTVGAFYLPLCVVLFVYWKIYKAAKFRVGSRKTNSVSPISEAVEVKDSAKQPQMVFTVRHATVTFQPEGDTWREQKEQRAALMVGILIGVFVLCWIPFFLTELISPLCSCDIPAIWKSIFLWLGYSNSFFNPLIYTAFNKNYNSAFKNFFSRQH
MOR-DOR ag: agonists of OPRM1-OPRD1 heterodimerization, primary screen, cell-based, luminescence. AID 504326, 2011. cells. hit rate 0.3% among 340,000. activation, % at 9.3 µM;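 also: 0% = vehicle-treated cells and 100% = reference agonist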
MOR-DOR inv ag: inverse agonists of MOR-DOR heterodimerization, primary screen, cell-based, luminescence; inhibition, % at 9.3 µM; hit rate 0.21% among 340,000; Mu-type opioid receptor (Homo sapiens) + Delta-type opioid receptor (Homo sapiens), …; AID 504357, 2011; cell-based MOR-DOR heterodimer luminescence, inverse agonism; in the data active = inhibition above about 22%, passing the limit was not always enough;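 also: 0% = cells with DMSO and 100% = wells without cells with DMSO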
HTR5A ag ctr: HTR5A agonists in luminescence cell assay, primary screen, counter-screen for OPRM1-OPRD1 heterodimer agonist project, full-deck HTS; 5-hydroxytryptamine receptor 5A (Homo sapiens), P47898; cell-based; activation, % at 9.3 µM; hit rate 0.61% among 340,000; AID 504692, 2011; in the data active = activation mostly above about 9.5%, no sharp cut-off; inactive = mostly below about 7.6%;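 also: 0% = cells with vehicle only and 100% = reference agonist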
HTR2A ag: mouse Htr2a agonists via beta-arrestin recruitment, primary screen, cell-based, luminescence; 5-hydroxytryptamine receptor 2A (Mus musculus), P35363; CHO-K1 mHTR2A beta-arrestin complementation; percent of 30 µM serotonin response; activation, % at 7.6 µM; hit rate 0.66% among 360,000;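 active = activation above a run cutoff, the mean activation of all tested compounds plus 3 SD, cut at about 14% in these data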;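 also: 0% = plate median of compound wells and 100% = 30 µM serotonin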
MOR-DOR ag conf: agonists of MOR-DOR heterodimerization, confirmation, cell-based, luminescence; shares compounds with MOR-DOR ag; hit rate 45% among 830; activation, % at 9.3 µM; cells, luminescence complementation;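 also: 0% = vehicle-treated cells and 100% = reference agonist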
HTR5A ag counter: HTR5A agonists in cells, counter-screen for OPRM1-OPRD1 heterodimer agonist project, cell-based, luminescence; shares compounds with MOR-DOR ag; HTR5A agonist counterscreen; activation, % at 9.3 µM; hit rate 8% among 830; AID 504905, 2011; in the data active = activation above about 17%;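 also: 0% = vehicle-treated cells and 100% = reference agonist response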
Numbers without * were called inactive; i = inactive; / = not tested or not shown. Sampled rows, rich in hits. Any-hit rate of the full collection: about 1.6%. Rule as the data show it, unless noted: active = activation above about 18%; inactive = the rest.

SMILES	HTR5A inv ctr	MOR-DOR ag	MOR-DOR inv ag	HTR5A ag ctr	HTR2A ag	MOR-DOR ag conf	HTR5A ag counter
CC(C)C[C@H]1CN(CCCC[C@@H]2CNC(=O)C(=O)N2CCc2ccccc2)C(=O)C(=O)N1CCc1ccccc1	/	/	/	/	-1	/	/
OCc1cccc(-c2csc(C(O)(c3ccccc3)C(F)(F)F)n2)c1 (stereo not drawn)	/	/	/	/	-2	/	/
CCOc1ccc(C(=O)C(CCC(CN(C)C)C(=O)c2ccc(OCC)cc2)CN(C)C)cc1 (stereo not drawn)	-60	29*	-135	14*	-9	-4	-9
O=[N+]([O-])c1ccc(N2CCN(CCO)CC2)cc1Sc1nc2ccccc2[nH]1	1	19*	-117	0	-11	6	17*
Cc1cc(C)cc(Oc2coc3cc(OC(=O)c4cccnc4)ccc3c2=O)c1	13	22*	-118	-4	1	2	0
O=C(Cn1ncc2c([nH]c3ccccc32)c1=O)N1CCc2ccccc2C1	-19	32*	-176	-3	-5	26*	1
O=c1ccn([C@@H]2O[C@H](CNCc3c(OCc4ccccc4F)ccc4ccccc34)[C@@H](O)[C@H]2O)c(=O)[nH]1	/	/	/	/	-4	/	/
Cc1ccc(CSCC(=O)N/N=C/c2sccc2C)cc1	23	89*	-478	-6	-6	180*	4
O=C(NCc1ccccc1)C(c1ccco1)N1CCN(c2ccccc2F)CC1 (stereo not drawn)	/	/	/	/	-5	/	/
CCc1cccc(CC)c1NC(=S)NCC(c1cccnc1)N(C)C (stereo not drawn)	14	150*	i	-2	2	-2	0
Cc1ccc(S(=O)(=O)/N=C2/C=C(Sc3ncn[nH]3)C(=O)c3ccccc32)cc1	-21	23*	-125	10	20*	5	-6
O=C(Nc1c(C(=O)N2CCOCC2)cnn1-c1ccccc1)c1ccccc1	2	1	-7	3	5	/	/
O=C(NNc1ccc([N+](=O)[O-])cc1)Nc1ccccc1	-8	-2	8	-2	-2	/	/
O=C(Cc1c[nH]c2ccccc12)NCc1ccc(Cl)cc1	3	-1	9	-1	-1	/	/
COc1ccc(-c2c(C(=O)c3ccccc3)[nH]c(N)c2C(=O)NC2CC2)cc1OC	/	/	/	/	6	/	/
CCN(c1ccccc1)S(=O)(=O)c1ccc(Cl)c(NC(=O)CSc2nc(N)cc(=O)[nH]2)c1	/	/	/	/	0	/	/
CCOCCn1c(SCc2ccccc2)nc2c1c(=O)[nH]c(=O)n2C	-29	3	-17	10	1	/	/
CC(C)CN1C(=O)CN(S(C)(=O)=O)CC1(C)C(=O)NC(C)C (stereo not drawn)	/	/	/	/	2	/	/
COc1ccc2c(c1)CCCC21NC(=O)N(CC(N)=O)C1=O (stereo not drawn)	8	-1	5	3	-2	/	/
CC(c1ccccc1)N(C)CC(=O)NC(=O)NCCC1=CCCCC1 (stereo not drawn)	-14	6	-24	6	7	/	/
COc1ccc(C2Nc3ccccc3C(=O)N2Cc2ccco2)cc1COc1ccc([N+](=O)[O-])cc1 (stereo not drawn)	-2	22*	-110	1	-6	13	-1
CCOc1ccc2c(C)nc(NC3=NC(C)(C)C=C(C)N3)nc2c1	-2	170*	i	-3	-4	2	1
Cc1ccc2nc(-c3ccccc3)c(Cc3ccccc3C(F)(F)F)n2c1	/	/	/	/	-4	/	/
CCOC(=O)N1CCN(c2c(NCCN(C)Cc3ccccc3)c(=O)c2=O)CC1	-2	50*	-298	1	-2	0	0
CCCCCCn1c(SCC(=O)Nc2cc(C)on2)nc2ccccc2c1=O	-19	21*	-121	3	3	26*	17*
